Source: the supplement of paper PMC12632987

B1: uchl1_143_7486 (protein)
chain: EVEVIELSEEEVAEILALSPEEALERLKEILREAVELGKDTRVLIPAPEDANDRLRLNTLVRRAAREVAKEYADKIESVTISQERDPNGRPRIVVEIKVK
B2: uchl1_143_7471 (protein)
chain: GEPEPPTLEVHIEVDETTTPEEIREKLWKAIEEAAKAKKNLKITITVPADSNKRLMVTTVAKRVAREAAKKYKNELKKLEIYARDAATGKEQLIAEYENP
B3: uchl1_143_7484 (protein)
chain: EVKVIELSPEEVAEILSASPEEALARLKEILEEAVELGVDTEVVLPAPADANDRLRLNTLVRRAAREVAKKYADKIDSVTISQRLDPDEPPKLVVSIKVK
B4: uchl1_143_7481 (protein)
chain: SLENVEVLEVEITVTRETRPEDLYARLLAAIREAHAAGKALRITITVEPDANVRVMVGNVAKRAVRDAAQELGEPFVRTLILARDAETGKTQTLVDVEAP
B5: uchl1_143_7457 (protein)
chain: GPEVVPVRRVEITVTRADTPEEIEARLLAAVREAAAAGEALLITITVEGDANLRVMVGNVAKRVARRAAREYGDTLPSLRIIARDAETGKEQLLAEVDNR
B6: uchl1_143_7478 (protein)
chain: GAPEPEIPVIRLELDAADSDEEIRKRALEAAKEAAEKGAALEIIITVPPDPNARVRANNIAKRLAREIIKKYGDKIKELRVLLRDEETGREDLIALYEKP
B7: uchl1_143_7460 (protein)
chain: GAAPLPVLRTTIEVSEEDTPEEIYARIKAAIEEAIAAGKAAEVTIVVPPNPNVRVMVNNVAKRAARDVAKEYAGKVKEIRIYLEDRETGKRQLVAEVVNP
B8: uchl1_143_7461 (protein)
chain: ALEPLPVQKTTIEVSESDTPEEIYERIKAAIEAAIAAGKAAEVTIVVPPDPNVRVMVNNVAKRAAREVAQEHADKVKRITINLTDKETGKTEVVAEVVRP
B9: uchl1_143_7459 (protein)
chain: GSPEEEVEVIEVTIEPTDTPEQIREKITKALKEAVELEKDTRIVITVPPDPNLKLMVNTVARRELKKIAQEYPEKTKTITVEARDAETGKVDLLAEYVKE
B10: uchl1_143_7475 (protein)
chain: APAALEVLTTHLEVGEDDTPEEIRARLLAAIDEALAAGKAAEIVVTVPPDANKRLMVNTVARRVAREAARRYGDRLRLLRILLRDAETGRTQLVALVERP
B11: uchl1_143_7464 (protein)
chain: GSAPRPVIHLERTLSADTTLEEVEALVREAAELSVETGAPVVLTFTVSGDPNHRLRAHTMLRRAARRVIQELADRIPELRVLLRDEKTGKTQLIAHFDNR
B12: uchl1_143_7470 (protein)
chain: GRPTPPTLTVNLTFDETTTPEEIRAALNAAIDEAAAAGKNLTITITVPADSNKRLMVTTVARRVAREAAKRYRDKLPELRILATDAATGKTQLIAEYVNE
B13: uchl1_143_7479 (protein)
chain: GAAPRPVVTTTLTFTEEDTPEEIRARITAALRALVATGQDGVLLLTVPPNPHMRVMVNTVARRALREVAQATHAPGVTLTVQARDAETGKVDTLATAVLE
B14: uchl1_143_7476 (protein)
chain: PPEALPVLETTIEVSEDDTPEEIRARLMAAIDEALAAGKAARIVIVVPPDANKRLMVNTVARRVAREAARRYGERLRYLEILLRDKETGKEQLVALVERP
B15: uchl1_143_7485 (protein)
chain: EVRVIELTPEQVAAILSASPEAALATLEAIFEAAVALGVDTRVVLPAPADANDRLRLNTLVRRAARRVAKRRADEIDAVVISNERDPDRPARLVVTITVK
B16: uchl1_143_7468 (protein)
chain: GPAVEPVETVTITVTPDTTPEELRARLLAAIDAALAAGKALTITIVVPPDANLRVMANTVAKRVAREVARAHGDRLRRLTIRARDAATGKTQLLAEVVNP
B17: uchl1_143_7458 (protein)
chain: GLEAIPVLEVHLRVTPADTPEEIRARLMAAIEEAAAAGKALRIVITVEGDANLRVMVGNVAKRVAREAARRYGATLPSLTIVARDAETGREQLLAEADFR
B18: uchl1_143_7456 (protein)
chain: PPAPVPVHRVTIEVTREDTPEEIRARLEAAVAEAAAAGAALEITVVVTSDPNVRVMANTVARRVAREAARRYRDTLPSLRIVLRDRETGKEQLIAEADFR
B19: uchl1_143_7474 (protein)
chain: PLEHMEIETVEIEVSETDTPEEIEKRLREAIEKGIEKGKALRIVVTVPPDANKRLMVNTVARRVARETAKKYKDKLKYLEILLRDRETGKVDLAALIERP
B20: uchl1_143_7455 (protein)
chain: GHHMLEVEKIEIEVEETDTPEEIKKKIMEAMKKAVAKGKAIEIIITVPPDANFRLMVNTVAKRAAREFAKEYKDKLKYLKIYARDKETGKEDLIAEIVNP
B21: uchl1_143_7482 (protein)
chain: EVEVIRLTPEEVEEILSLSPEEALARVKEILAAAVELGKDTEVVFPAPEDANDRLRLGTIVRRAAREVAKEYADKIESVEIYQEKDPDEPPRLVVRITKK
B22: uchl1_143_7467 (protein)
chain: GPAAEPVLEVTIRVTRDTTPEELRARLLAAIDEAIAAGKALKITIEIPPDANLRVMVNTVAKRVAREVAKARGAELKRLVILGRDSATGKEQVLAEVVNP
B23: uchl1_143_7466 (protein)
chain: GPAPVPVLRVERTWTADTTLEEVLALLREAAERAIKEGKDLEVIFTVSPDPNHRLRANTLARRAGKEITQELGKRIRRLRVLLRDAETGKVDLIYEHDGR
B24: uchl1_143_7477 (protein)
chain: GAPEEPIETIKLTLDASMSDEEIRAKAMAAAEEAAAKGAALEITIVVPPDPNARVRANNIAKRIAREIIQKYGDKIKELKIYLQDEETGKKDLIALYEKP
B25: uchl1_143_7462 (protein)
chain: GAPALPVLRTTIEVTREDTPEEIHARIVAAIREAIAAGKAAEVTIVVPPDPNVRVMVNNVAKRAAREVAQEHADAVKRITIRLRDRETGRTQLVALVERP
B26: uchl1_143_7469 (protein)
chain: APEPIEHIEVTIEVAETDTFEEIHARISAAIDAAIALGRRTELTIRLVVPTTASANLRVMVNTAARRALREHADHLEDASISGEQRPGKAVLVIRVLTKA
B27: uchl1_143_7480 (protein)
chain: GAPARPVVTRTLRFTEEDTPEEIRARITAAIRALVATGQDGVLLLTVPPNPNMRVMVSTVARRALREVAQETRAPGVTLTVEARDEETGKVDVLATADLK
B28: uchl1_143_7472 (protein)
chain: AAEARPVRTVEIDVTLDDTPEEIEARLLAAAEEAIAAGEDLRIVVTVPPDPNKRLMVNTVAKRVARRVARAHADRVRRLEIYARDAETGKEQLIAEIVRP
B29: uchl1_143_7473 (protein)
chain: HHHMMETETVEIEVKEDDTPEEIRERMMKAIEEAIAAGKNLRIVITVPSDANKRLMANTVAKRVAREAAKKYREKLKRLEIYLRDKETGKEDLIALVENP
B30: uchl1_143_7465 (protein)
chain: GSMHMETLTVERTMTEDTTLEEVYALLEEAAKKAIAEGKDLVVIFTVSSDPNHRLRANTLARRAARRIIQEYGKEIRRLEVLLRDAETGKVDLIALHDGR
B31: uchl1_143_7483 (protein)
chain: EVVVIELSPEEVEEILSLSPEEALERVYEILREAVELGRDTEVVFPAPADANDRLRLGTIVRRAARKVAKDRADLIDAVEIYQRRDPNRPPALVVRITRK
B32: uchl1_143_7463 (protein)
chain: EEVELEVIHIEVTLTEDTTLEEVRALVEEAARLSIETGKHVVLTATVSNDPNHRLRANTMLRRAAREVIQERGAEIPKLVILLRDAETGKEDVIAEFDNR

molecular target: UCHL1, P09936; assay: median log2 fold change of GCK-ALFA target abundance (FLAG IP / Myc IP barcode read proportion) (log2 ratio); each designed protein is fused to an ALFA-tag nanobody in HEK293 cells to bring the named protein to FLAG-tagged glucokinase (GCK); Myc marks an untargeted standard; higher = target protein stabilised (more abundant); conditions: target protein: 3xFLAG-MCP-GCK-ALFA reporter; HEK293 landing pad (RPLP)
Summary of the method: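 The readout is target abundance, the per-binder median log2 ratio of FLAG to Myc barcode read proportions. It came from HEK293 landing-pad cells carrying a recombined ALFA-nanobody-fused binder library, induced with 2 μg mL^−1 doxycycline and transfected with a plasmid for a FLAG-tagged target and a Myc-tagged standard. After 48 h, lysates were immunoprecipitated with anti-FLAG and anti-Myc, and circular RNA barcodes were reverse transcribed, amplified and sequenced. Each barcode needed a proportion of at least 10^−7 in both replicates and each binder at least 3 barcodes per replicate, a pseudocount of 10^−6 was added, and the replicates were pooled.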

Chain of UCHL1, P09936 (P09936 whole entry, looked up, the tested form may be a part): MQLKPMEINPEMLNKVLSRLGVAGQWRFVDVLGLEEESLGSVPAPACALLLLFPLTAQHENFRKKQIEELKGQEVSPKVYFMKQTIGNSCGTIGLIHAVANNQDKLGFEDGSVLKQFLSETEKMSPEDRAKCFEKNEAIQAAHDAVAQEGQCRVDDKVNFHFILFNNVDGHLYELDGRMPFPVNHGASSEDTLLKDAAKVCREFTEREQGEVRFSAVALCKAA

Binder	median log2 fold change
B1	0.252
B2	0.0842
B3	0.0432
B4	0.391
B5	0.225
B6	0.179
B7	0.0504
B8	0.242
B9	0.347
B10	0.136
B11	0.163
B12	0.272
B13	0.219
B14	0.0615
B15	-0.394
B16	0.11

Binder	median log2 fold change
B17	0.147
B18	0.0928
B19	0.325
B20	0.157
B21	0.231
B22	-0.119
B23	0.0958
B24	0.136
B25	0.133
B26	0.139
B27	-0.0743
B28	0.3
B29	0.139
B30	0.138
B31	-0.0334
B32	0.184
